We go through 15 molecules from PubChem BioAssay (EPA / NIEHS).

What is called AC50 is the concentration at which the activity in the assay is half-maximal.

Inconclusive results are not listed. Activity calls are given as the source filed them. How the source made its calls: active means hit-call score of the fitted dose curve at least 0.9, where 1 is the maximum; inconclusive means response in the unintended direction; inactive means score below 0.9.

Test [1] has as its target human Elastase, ELANE (gene 1991) (UniProt P08246). The experiment in a line: NVS_ENZ_hElastase: NovaScreen (NVS) Enzymatic Assay for human Elastase (AID 2283153). The procedure, abridged: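 Cell-free elastase from human neutrophils, 1.5 h after dosing, activity read by absorbance. Primary screen in duplicate at 25 uM; hits (e.g., 30% inhibition) rerun in singleton concentration-response up to 50 uM, fitted versus DMSO.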

In test [2] the target is human Esterase Plasma (ES), BCHE (gene 590) (UniProt P06276). The experiment in a line: NVS_ENZ_hES: NovaScreen (NVS) Enzymatic Assay for human Esterase Plasma (ES) (AID 2283157). The method, boiled down: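 Cell-free enzyme assay using esterase extracted from human plasma; colorimetric absorbance read 0.25 hour after dosing. Single-concentration duplicate screen at 25 uM, then concentration-response up to 50 uM; loss of signal scored against DMSO baseline.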

Test [3] concerns the target human Matrix Metalloproteinase-9 (MMP9), MMP9 (gene 4318) (UniProt P14780). Description: NVS_ENZ_hMMP9: NovaScreen (NVS) Enzymatic Assay for human Matrix Metalloproteinase-9 (MMP9) (AID 2283190).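 Further: cell-free recombinant MMP9 protease activity read by fluorescent substrate signal; active means inhibition seen as loss of fluorescence signal versus DMSO.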 The procedure, abridged: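 Cell-free recombinant MMP9 enzyme activity measured by fluorescence intensity 1 h after dosing. Primary screen in duplicate at 25 uM, actives followed in concentration series; loss of signal relative to DMSO.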

Test [4] concerns the target human Phosphodiesterase 5 (PDE5), PDE5A (gene 8654) (UniProt O76074). The experiment in a line: NVS_ENZ_hPDE5: NovaScreen (NVS) Enzymatic Assay for human Phosphodiesterase 5 (PDE5) (AID 2283194). The procedure, abridged:
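Recombinant human PDE5 with specific substrate, read 1 h after dosing by fluorescence with electrophoretic mobility-shift separation of substrate and product. Initial single-concentration duplicate screen at 25 uM, actives followed in concentration series; loss of activity versus DMSO.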

Test [5] addresses Collagenase 3 (Homo sapiens) (UniProt P45452). Description: NVS_ENZ_hMMP13: NovaScreen (NVS) Enzymatic Assay for human Matrix Metalloproteinase-13 (MMP13) (AID 2283182). The procedure, abridged: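 Recombinant MMP13 cleaving fluorescent substrate, cell-free, measured 1 h after dosing. Primary duplicate screen at 25 uM; actives tested in concentration-response up to 50 uM; loss of signal relative to DMSO.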

The target in test [6] is human Matrix Metalloproteinase-3 (MMP3), MMP3 (gene 4314) (UniProt P08254). The experiment in a line: NVS_ENZ_hMMP3: NovaScreen (NVS) Enzymatic Assay for human Matrix Metalloproteinase-3 (MMP3) (AID 2283185). The method, boiled down: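 Cell-free recombinant human MMP3 activity, fluorescence intensity read 1 h after dosing. Primary screen duplicate at 25 uM, actives retested in concentration series; loss of signal vs DMSO baseline.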

Test [7] concerns the target human Matrix Metalloproteinase-2 (MMP2), MMP2 (gene 4313) (UniProt P08253). The experiment in a line: NVS_ENZ_hMMP2: NovaScreen (NVS) Enzymatic Assay for human Matrix Metalloproteinase-2 (MMP2) (AID 2283184). The method, boiled down:
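Cell-free recombinant MMP2 activity with a fluorescent substrate, read 1 h after dosing. Primary screen in duplicate at 25 uM; actives then run in concentration series; loss of signal fitted versus DMSO.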

Test [8] deals with human Ephrin type-A Receptor 1 (EphA1), EPHA1 (gene 2041) (UniProt P21709). Description: NVS_ENZ_hEphA1: NovaScreen (NVS) Enzymatic Assay for human Ephrin type-A Receptor 1 (EphA1) (AID 2283158).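 Further: activity is signal loss versus DMSO meaning EphA1 kinase inhibition.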 The method, boiled down: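 Biochemical kinase assay run cell-free; 1 h incubation; readout is fluorescence with mobility-shift separation of product. Concentration-response up to 50 uM for actives from a 25 uM screen.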

The target of test [9] is Mitogen-activated protein kinase 3 (Homo sapiens) (UniProt P27361). The experiment in a line: NVS_ENZ_hMAPK3: NovaScreen (NVS) Enzymatic Assay for human Mitogen-Activated Protein Kinase 3 (MAPK 3) (AID 2283177). The method, boiled down:
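Cell-free enzymatic assay with recombinant protein and specific substrate; fluorescence and electrophoretic mobility shift read-out 1 h after dosing. Primary screen duplicate at 25 uM; actives then run in concentration-response up to 50 uM, loss of signal versus DMSO.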

For test [10], the target named is human Phosphodiesterase 4A1 (PDE4A1), PDE4A (gene 5141) (UniProt P27815). Description: NVS_ENZ_hPDE4A1: NovaScreen (NVS) Enzymatic Assay for human Phosphodiesterase 4A1 (PDE4A1) (AID 2283191). The procedure, abridged: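 Cell-free recombinant human PDE4A1 with fluorescent substrate; product separated by electrophoretic mobility shift, 1 h. Screened at 25 uM, then up to 50 uM in concentration-response; loss of signal fitted against DMSO.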

Test [11] has as its target cAMP-dependent protein kinase catalytic subunit alpha (Homo sapiens) (UniProt P17612). Description: NVS_ENZ_hPKA: NovaScreen (NVS) Enzymatic Assay for human Protein Kinase A (PKA) (AID 2283192). The procedure, abridged: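 Recombinant human PKA with specific fluorescent substrate, product separated by electrophoretic mobility shift, read 1 h after dosing. Primary screen at 25 uM in duplicate; actives then run in concentration-response up to 50 uM, activity relative to DMSO.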

Test [12] deals with human Insulin Receptor (InsR), INSR (gene 3643) (UniProt P06213). The experiment in a line: NVS_ENZ_hInsR: NovaScreen (NVS) Enzymatic Assay for human Insulin Receptor (InsR) (AID 2283168). The method, boiled down: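 Fluorescent substrate phosphorylation by recombinant kinase, product resolved by electrophoretic mobility shift, read 1 h after dosing. Screened in duplicate at 25 uM; hits (e.g., 30% inhibition) run in concentration-response to 50 uM; DMSO as baseline.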

Test [13] concerns the target human Janus Kinase 2 (Jak2), JAK2 (gene 3717) (UniProt O60674). Description: NVS_ENZ_hJak2: NovaScreen (NVS) Enzymatic Assay for human Janus Kinase 2 (Jak2) (AID 2283169). The method, boiled down:
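Cell-free recombinant human JAK2 enzyme activity assay, fluorescence/electrophoretic mobility shift read 1 h after dosing. Screened in duplicate at 25 uM, then concentration-response up to 50 uM; activity as signal loss relative to DMSO.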

For test [14], the target named is human LYN Proto-Oncogene, Src family Tyrosine Kinase (LynA), LYN (gene 4067) (UniProt P07948). Description: NVS_ENZ_hLynA: NovaScreen (NVS) Enzymatic Assay for human LYN Proto-Oncogene, Src family Tyrosine Kinase (LynA) (AID 2283173). The procedure, abridged:
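Recombinant kinase with fluorescent substrate; product separated from substrate by electrophoretic mobility shift and read 1 h after dosing. Duplicate screen at 25 uM, then concentration-response up to 50 uM; activity scored as signal loss against DMSO.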

Test [15] concerns the target human Mitogen- and Stress-activated Protein Kinase-1 (Msk1), RPS6KA5 (gene 9252) (UniProt O75582). Description: NVS_ENZ_hMsk1: NovaScreen (NVS) Enzymatic Assay for human Mitogen- and Stress-activated Protein Kinase-1 (Msk1) (AID 2283187). The method, boiled down:
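Recombinant kinase with fluorescent substrate; product separated by electrophoretic mobility shift, read 1 h after dosing. Screened in duplicate at 25 uM; hits (e.g. ≥30% inhibition) tested in concentration–response up to 50 uM. DMSO baseline.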

In test [16] the target is human Phosphodiesterase 10 (PDE10), PDE10A (gene 10846) (UniProt Q9Y233). Description: NVS_ENZ_hPDE10: NovaScreen (NVS) Enzymatic Assay for human Phosphodiesterase 10 (PDE10) (AID 2283195). The procedure, abridged:
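Fluorescence/mobility-shift readout of PDE10A enzyme activity, taken 1 h post-dosing. Primary screen in duplicate at 25 uM; actives (e.g. ≥30% inhibition) retested as singleton concentration-response, top concentration 50 uM.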

In test [17] the target is Histone deacetylase 3 (Homo sapiens) (UniProt O15379). The experiment in a line: NVS_ENZ_hHDAC3: NovaScreen (NVS) Enzymatic Assay for human Histone Deacetylase 3 (HDAC3) (AID 2283163). The method, boiled down: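 Recombinant human HDAC3 with fluorescent substrate, 1 h after dosing; product separated from substrate by electrophoretic mobility shift and read by fluorescence. Primary screen at 25 uM in duplicate; actives (e.g. ≥30% inhibition) retested in concentration-response up to 50 uM.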

Chain of human Esterase Plasma (ES), BCHE (gene 590) (P06276 whole entry, looked up): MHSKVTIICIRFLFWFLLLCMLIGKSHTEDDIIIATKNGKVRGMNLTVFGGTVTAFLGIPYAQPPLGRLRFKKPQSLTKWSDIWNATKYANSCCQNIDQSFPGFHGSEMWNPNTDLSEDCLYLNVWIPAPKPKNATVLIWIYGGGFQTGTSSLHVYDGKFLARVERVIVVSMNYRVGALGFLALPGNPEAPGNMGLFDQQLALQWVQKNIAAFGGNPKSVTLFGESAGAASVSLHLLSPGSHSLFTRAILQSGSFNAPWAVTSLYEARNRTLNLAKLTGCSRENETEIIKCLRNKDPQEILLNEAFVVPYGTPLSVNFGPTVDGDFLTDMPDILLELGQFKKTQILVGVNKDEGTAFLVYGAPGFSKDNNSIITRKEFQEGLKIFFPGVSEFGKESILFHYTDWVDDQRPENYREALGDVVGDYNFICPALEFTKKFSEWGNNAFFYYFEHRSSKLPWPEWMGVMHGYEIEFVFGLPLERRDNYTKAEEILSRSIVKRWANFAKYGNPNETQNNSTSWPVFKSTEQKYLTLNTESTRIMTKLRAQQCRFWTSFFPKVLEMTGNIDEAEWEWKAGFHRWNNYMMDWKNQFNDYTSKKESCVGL
Chain of human Matrix Metalloproteinase-9 (MMP9), MMP9 (gene 4318) (P14780 whole entry, looked up): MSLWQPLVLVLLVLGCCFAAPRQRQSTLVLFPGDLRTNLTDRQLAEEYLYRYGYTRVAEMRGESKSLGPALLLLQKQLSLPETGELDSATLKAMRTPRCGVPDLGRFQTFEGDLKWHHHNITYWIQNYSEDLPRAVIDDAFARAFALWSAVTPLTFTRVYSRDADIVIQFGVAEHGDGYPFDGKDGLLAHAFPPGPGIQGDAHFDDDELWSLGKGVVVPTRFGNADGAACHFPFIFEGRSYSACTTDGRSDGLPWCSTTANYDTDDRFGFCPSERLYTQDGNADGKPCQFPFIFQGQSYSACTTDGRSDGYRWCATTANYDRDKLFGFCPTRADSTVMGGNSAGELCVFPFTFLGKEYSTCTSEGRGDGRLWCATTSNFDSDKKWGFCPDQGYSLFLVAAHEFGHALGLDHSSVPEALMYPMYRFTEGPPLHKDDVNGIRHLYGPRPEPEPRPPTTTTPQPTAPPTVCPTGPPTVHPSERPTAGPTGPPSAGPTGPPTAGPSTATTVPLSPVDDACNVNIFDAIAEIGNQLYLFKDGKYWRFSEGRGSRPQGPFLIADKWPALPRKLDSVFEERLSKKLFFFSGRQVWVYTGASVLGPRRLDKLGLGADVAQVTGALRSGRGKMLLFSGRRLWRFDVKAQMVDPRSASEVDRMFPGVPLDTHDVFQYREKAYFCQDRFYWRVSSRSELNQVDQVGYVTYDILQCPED
Chain of human Ephrin type-A Receptor 1 (EphA1), EPHA1 (gene 2041) (P21709 whole entry, looked up): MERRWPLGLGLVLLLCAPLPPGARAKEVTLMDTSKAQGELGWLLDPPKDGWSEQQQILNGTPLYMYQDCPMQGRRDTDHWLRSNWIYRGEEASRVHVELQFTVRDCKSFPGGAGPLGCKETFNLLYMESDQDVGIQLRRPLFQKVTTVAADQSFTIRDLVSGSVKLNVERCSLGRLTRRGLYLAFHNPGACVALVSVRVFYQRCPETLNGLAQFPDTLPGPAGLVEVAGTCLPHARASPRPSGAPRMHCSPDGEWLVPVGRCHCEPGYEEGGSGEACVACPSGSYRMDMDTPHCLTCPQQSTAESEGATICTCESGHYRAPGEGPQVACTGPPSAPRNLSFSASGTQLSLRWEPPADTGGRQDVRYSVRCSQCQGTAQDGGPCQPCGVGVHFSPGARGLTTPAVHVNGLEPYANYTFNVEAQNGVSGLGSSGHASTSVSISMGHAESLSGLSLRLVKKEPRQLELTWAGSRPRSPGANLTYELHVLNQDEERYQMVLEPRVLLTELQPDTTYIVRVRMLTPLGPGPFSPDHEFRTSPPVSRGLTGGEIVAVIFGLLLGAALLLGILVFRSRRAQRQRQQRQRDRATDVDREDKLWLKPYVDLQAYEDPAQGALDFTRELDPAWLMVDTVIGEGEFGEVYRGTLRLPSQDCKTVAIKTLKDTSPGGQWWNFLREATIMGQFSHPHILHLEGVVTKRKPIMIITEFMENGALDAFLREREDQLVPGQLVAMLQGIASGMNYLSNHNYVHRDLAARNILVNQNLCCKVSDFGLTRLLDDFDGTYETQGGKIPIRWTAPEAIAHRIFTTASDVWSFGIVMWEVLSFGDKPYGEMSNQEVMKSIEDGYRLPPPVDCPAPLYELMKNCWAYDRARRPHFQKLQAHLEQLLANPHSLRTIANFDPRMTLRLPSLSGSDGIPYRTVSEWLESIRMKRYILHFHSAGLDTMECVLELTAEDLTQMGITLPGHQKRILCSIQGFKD
Chain of human Phosphodiesterase 4A1 (PDE4A1), PDE4A (gene 5141) (P27815 whole entry, looked up): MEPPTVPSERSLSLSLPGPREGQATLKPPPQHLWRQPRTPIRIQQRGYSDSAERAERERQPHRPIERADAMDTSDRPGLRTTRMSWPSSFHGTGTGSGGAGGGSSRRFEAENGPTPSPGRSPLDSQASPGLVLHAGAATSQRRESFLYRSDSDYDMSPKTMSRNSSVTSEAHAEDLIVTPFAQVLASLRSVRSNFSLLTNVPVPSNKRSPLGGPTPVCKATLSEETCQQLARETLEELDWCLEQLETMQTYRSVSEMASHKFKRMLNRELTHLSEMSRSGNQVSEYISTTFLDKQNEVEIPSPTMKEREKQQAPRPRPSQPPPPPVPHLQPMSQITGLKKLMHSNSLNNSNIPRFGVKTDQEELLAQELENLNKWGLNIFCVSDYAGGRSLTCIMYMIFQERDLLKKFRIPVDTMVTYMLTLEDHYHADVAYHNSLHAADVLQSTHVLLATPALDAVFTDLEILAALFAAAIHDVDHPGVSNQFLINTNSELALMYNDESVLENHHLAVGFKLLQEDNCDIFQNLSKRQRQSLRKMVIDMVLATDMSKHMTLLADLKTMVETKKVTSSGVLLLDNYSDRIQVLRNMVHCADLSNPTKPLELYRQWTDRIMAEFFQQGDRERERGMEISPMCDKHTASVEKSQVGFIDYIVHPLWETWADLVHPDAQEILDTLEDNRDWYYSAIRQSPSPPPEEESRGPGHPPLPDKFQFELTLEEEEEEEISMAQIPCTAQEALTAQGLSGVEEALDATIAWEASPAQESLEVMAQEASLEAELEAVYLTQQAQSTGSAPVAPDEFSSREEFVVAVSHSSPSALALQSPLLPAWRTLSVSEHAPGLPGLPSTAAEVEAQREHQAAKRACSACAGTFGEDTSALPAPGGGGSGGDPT
Chain of human Elastase, ELANE (gene 1991) (P08246 whole entry, looked up): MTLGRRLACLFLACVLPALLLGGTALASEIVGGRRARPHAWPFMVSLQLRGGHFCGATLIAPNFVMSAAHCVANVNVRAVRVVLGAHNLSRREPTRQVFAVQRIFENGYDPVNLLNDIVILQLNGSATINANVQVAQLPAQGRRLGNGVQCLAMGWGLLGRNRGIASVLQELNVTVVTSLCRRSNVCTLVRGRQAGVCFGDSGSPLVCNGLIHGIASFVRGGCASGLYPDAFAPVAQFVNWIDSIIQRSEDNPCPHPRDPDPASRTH
Chain of Mitogen-activated protein kinase 3 (Homo sapiens) (P27361 whole entry, looked up): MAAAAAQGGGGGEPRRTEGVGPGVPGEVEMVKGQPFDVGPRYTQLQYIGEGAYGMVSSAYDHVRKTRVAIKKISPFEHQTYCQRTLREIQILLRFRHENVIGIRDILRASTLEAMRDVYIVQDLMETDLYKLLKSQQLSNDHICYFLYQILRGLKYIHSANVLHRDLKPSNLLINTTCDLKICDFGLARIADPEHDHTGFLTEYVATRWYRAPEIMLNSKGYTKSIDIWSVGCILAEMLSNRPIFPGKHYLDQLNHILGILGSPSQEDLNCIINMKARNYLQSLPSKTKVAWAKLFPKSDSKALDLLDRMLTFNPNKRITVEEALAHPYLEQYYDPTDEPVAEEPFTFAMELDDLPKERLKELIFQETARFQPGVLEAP
Chain of human Matrix Metalloproteinase-3 (MMP3), MMP3 (gene 4314) (P08254 whole entry, looked up): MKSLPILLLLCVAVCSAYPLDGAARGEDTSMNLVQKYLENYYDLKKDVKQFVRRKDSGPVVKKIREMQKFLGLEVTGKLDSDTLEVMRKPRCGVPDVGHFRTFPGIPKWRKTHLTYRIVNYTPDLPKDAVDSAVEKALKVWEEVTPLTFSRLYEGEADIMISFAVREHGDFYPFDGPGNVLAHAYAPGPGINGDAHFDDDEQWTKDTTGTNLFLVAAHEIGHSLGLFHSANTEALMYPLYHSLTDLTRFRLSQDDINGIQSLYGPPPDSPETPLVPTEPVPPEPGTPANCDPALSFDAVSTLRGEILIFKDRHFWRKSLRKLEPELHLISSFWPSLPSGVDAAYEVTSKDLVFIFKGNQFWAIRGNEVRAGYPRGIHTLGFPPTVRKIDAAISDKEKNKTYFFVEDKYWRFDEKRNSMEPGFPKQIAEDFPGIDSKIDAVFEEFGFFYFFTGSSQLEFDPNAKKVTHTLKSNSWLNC
Chain of human Matrix Metalloproteinase-2 (MMP2), MMP2 (gene 4313) (P08253 whole entry, looked up): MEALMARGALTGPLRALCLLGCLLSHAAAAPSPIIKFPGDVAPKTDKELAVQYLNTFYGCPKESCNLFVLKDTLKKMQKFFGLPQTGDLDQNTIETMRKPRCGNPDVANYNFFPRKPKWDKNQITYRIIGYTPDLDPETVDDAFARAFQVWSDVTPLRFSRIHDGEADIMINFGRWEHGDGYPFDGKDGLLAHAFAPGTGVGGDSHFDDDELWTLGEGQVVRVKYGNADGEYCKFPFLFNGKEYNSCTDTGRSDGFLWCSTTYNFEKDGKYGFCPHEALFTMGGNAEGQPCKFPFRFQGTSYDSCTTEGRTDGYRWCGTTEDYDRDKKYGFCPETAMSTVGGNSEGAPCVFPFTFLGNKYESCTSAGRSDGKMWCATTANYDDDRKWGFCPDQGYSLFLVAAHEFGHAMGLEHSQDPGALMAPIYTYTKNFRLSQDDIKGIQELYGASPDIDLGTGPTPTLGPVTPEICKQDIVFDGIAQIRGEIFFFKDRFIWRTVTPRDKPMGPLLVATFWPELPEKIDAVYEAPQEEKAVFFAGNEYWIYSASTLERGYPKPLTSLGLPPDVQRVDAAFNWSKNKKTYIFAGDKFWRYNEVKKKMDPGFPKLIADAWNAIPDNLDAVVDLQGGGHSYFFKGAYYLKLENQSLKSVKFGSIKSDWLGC

With `CN(C)C(=O)C1(N2CCCCC2)CCN(CC[C@@]2(c3ccc(Cl)c(Cl)c3)CN(C(=O)c3ccccc3)CCO2)CC1`, the concentration at half-maximal activity (AC50) in [1] was 19 µM (active); in [2], 17.5 µM (active). For the same molecule, the outcome in [3] and in [4] was inactive.

For `CCCCOC(=O)c1ccc(O)cc1`, the molecule was called inactive in [2] and in test [6]. Besides, the AC50 in [5] was 25 µM (active).

On to `NCc1cccc(C2CCN(C(=O)c3ccc(C#Cc4ccccc4F)o3)CC2)c1`, for which the AC50 is 25 µM (active) in test [2], 19.5 µM (active) in test [5], 10.1 µM (active) in test [7] and 30.1 µM (active) in test [3].

On to `CC/C(=C(/CC)c1ccc(O)cc1)c1ccc(O)cc1`, for which the molecule was classed as inactive in test [1], in test [2], in test [8], in [9], in test [7] and in [10]. Also, the molecule was classed as inactive in test [11] and in test [4].

For the molecule `O=C1O[C@H]([C@@H](O)CO)C(O)=C1O`, the outcome in [1], in test [8], in test [12] and in [6] was inactive.

`CCOC(=O)O[C@H](C)OC(=O)c1ccc2c(c1)cc(C(=O)NC1CCN(C(C)C)CC1)n2Cc1cc(-c2ccc(Cl)s2)on1`: the AC50 in test [2] is 9.43 µM (active); in test [5], 15.2 µM (active); in test [3] it was 30.9 µM (active).

As to `O=C(O)c1ccccc1-n1cc(C(=O)O)c(=O)c2cc(Nc3c(F)cc(F)cc3Cl)c(Cl)cc21`, the AC50 in test [1] is 18.4 µM (active); in [6], 21.8 µM (active).

On to `CCN(CC)C(=O)c1cc(S(=O)(=O)Cc2ccccc2)c(N2CCC(c3ccccc3)CC2)cc1N(CC)CCN(C)C`, for which the AC50 in test [2] was 0.0737 µM (active); in test [10], 9.38 µM (active); in test [16] it was 16 µM (active). In addition, the result in test [13], in test [14], in test [15] and in test [4] was inactive.

Turning to `O=CCCCC=O`, the outcome in test [2] and in [9] was inactive.

Turning to `Cc1occc1C(=O)Nc1ccc(C(=O)N2CCC(F)(F)/C(=C\C(=O)N3CCC(N4CCCCC4)CC3)c3ccccc32)cc1`, the outcome in [2] was inactive.

Regarding `Cc1c2ccccc2c(C)c2c1ccc1ccccc12`, the AC50 in test [1] is 14.3 µM (active). Also, the molecule was classed as inactive in test [2] and in test [5].

Take `COc1ccc2cc(S(=O)(=O)N[C@H](CC(=O)N[C@H](Cc3ccc(CN4[C@H](C)CCC[C@@H]4C)cc3)C(=O)N(C)C(C)C)c3ccc4c(c3)OCO4)ccc2c1`: the AC50 in [1] was 9.38 µM (active); in test [2] it was 7.52 µM (active). For the same molecule, the molecule was classed as inactive in [3].

With `Clc1cc(Cl)c2c(c1)N=C1CCCCCN1C2`, in test [2], the AC50 was 13.7 µM (active). For the same molecule, the result in [8], in test [10] and in test [4] was inactive.

With `CC(C)(C)c1csc(-c2cc3cc(OCc4ccccc4CC(=O)O)ccc3o2)n1`, the AC50 in test [1] was 12.5 µM (active); in [13] it was 0.00515 µM (active). Besides, the molecule was classed as inactive in test [9] and in test [4].

`c1ccc(C[n+]2cccc3ccccc32)cc1`: the call in test [2] and in test [17] was inactive.
